HTR5A ag = activates human HTR5A in OPRM1-OPRD1 agonist counter-screen; P47898; HTR5A agonist assay, luminescence, cell-based; activation, % at 9.3 µM; 340,000 tested, 0.61% active; in the data active means activation mostly above about 9.5%, no sharp cut-off; inactive means mostly below about 7.6%
Target sequence (P47898 whole entry, looked up): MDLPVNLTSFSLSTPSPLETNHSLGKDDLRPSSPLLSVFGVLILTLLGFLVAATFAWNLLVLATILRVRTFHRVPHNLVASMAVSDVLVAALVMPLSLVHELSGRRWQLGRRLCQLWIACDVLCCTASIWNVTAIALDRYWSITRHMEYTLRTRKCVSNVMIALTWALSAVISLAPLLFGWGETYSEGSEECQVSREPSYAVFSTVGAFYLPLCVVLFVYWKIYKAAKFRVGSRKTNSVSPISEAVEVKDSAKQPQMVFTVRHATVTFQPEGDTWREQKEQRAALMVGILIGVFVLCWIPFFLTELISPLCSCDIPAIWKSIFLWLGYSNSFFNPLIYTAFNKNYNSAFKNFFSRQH
HTR5A inv ag = counter-screen for OPRM1-OPRD1 inverse agonists: human HTR5A inverse agonism; P47898; HTR5A cell line, luminescence; inhibition, % at 9.3 µM; 340,000 tested, 0.083% active; AID 504634; in the data active means inhibition mostly above about 23%, no sharp cut-off; inactive means mostly below about 18%
OPRM1-OPRD1 ag = agonists of human mu-delta opioid receptor heterodimerization | activation, % at 9.3 µM | AID 504326 | P35372+P41143 | cells, OPRM1-OPRD1 heterodimerization, luminescence | 340,000 tested, 0.3% active
MOR-DOR inv ag = inverse agonist of human OPRM1-OPRD1 heterodimerization; P35372+P41143; cell-based MOR-DOR heterodimer luminescence, inverse agonism; inhibition, % at 9.3 µM; 340,000 tested, 0.21% active; in the data active means inhibition above about 22%, passing the limit was not always enough
OPRM1-D1 ag cf = OPRM1-OPRD1 heterodimer agonism, confirmation; 830 tested, 45% active; cells, MOR-DOR heterodimerization, luminescence complementation; shares compounds with OPRM1-OPRD1 ag; activation, % at 9.3 µM; AID 504904
HTR5A ag counter = counter-screen for OPRM1-OPRD1 agonists: human HTR5A agonism | shares compounds with OPRM1-OPRD1 ag | HTR5A agonist counterscreen, cell luminescence | activation, % at 9.3 µM | 830 tested, 8% active | AID 504905; in the data active means activation above about 17%
Hits are given with their value; - = inactive; . = not tested or not shown. The list is not random: actives were taken first. Their share in the collection is about 1.1%. Unless noted, no stated cut-off is given here; in the data, active means activation above about 18%; inactive means the rest.

SMILES | HTR5A ag | HTR5A inv ag | OPRM1-OPRD1 ag | MOR-DOR inv ag | OPRM1-D1 ag cf | HTR5A ag counter
CCOC(=O)C1(CCOc2ccccc2)CCN(Cc2ccc(OC)c(O)c2)CC1 | - | - | 77.2 | - | 75.0 | -
O=C(CNc1ccc2ccccc2c1)N/N=C/c1ccc([N+](=O)[O-])o1 | 9.3 | - | 38 | - | - | -
CCOc1ccc(Cn2nnc(C(=O)Nc3cc(OC)cc(OC)c3)c2N)cc1 | - | - | - | - | . | .
C/C(=C\c1ccccc1)CN1CCN(c2cccc(Cl)c2)CC1 | - | - | - | - | . | .
O=C(COC(=O)c1cc(Br)ccc1O)NNC(=O)c1cccs1 | - | - | - | - | . | .
CC(C)(C)OC(=O)N[C@@H](CC(=O)OCc1ccccc1)C(=O)O | - | - | - | - | . | .
O=C(CCCc1ccccn1)c1cccc2ccccc12 | - | - | - | - | . | .
Cc1cc(NC(=O)C2CCN(C(=O)c3ccco3)CC2)ccc1Br | - | - | - | - | . | .
CCCCN(CC)C(=O)c1cc2c(=O)[nH]c3ccc(C)cc3c2s1 | - | - | - | - | . | .
Cc1ccccc1N1CC(O)(c2ccccc2)[N+]2=C1SCC2 (stereo unspecified) | - | - | 217.6 | - | 222.6 | -
CC(=O)c1ccccc1NC(=O)COC(=O)CN1C(=O)C2CCCCC2C1=O (stereo unspecified) | - | - | - | - | . | .
CCC1CCCCN1CCN1C(=O)C2C(C(=O)Nc3ccc(OC)cc3)C3C=CC2(O3)C1C(=O)NC1CCCCC1 (stereo unspecified) | - | - | 34 | - | - | -
O=C(Cc1ccc(F)cc1)Nc1nccs1 | - | - | - | - | . | .
CN(C)C(CNC(=S)Nc1ccc(Cl)cc1)c1cccnc1 (stereo unspecified) | - | - | 264 | - | - | -
Cc1c(NC(=S)NC(=O)c2cccc(Cl)c2)c(=O)n(-c2ccccc2)n1C | - | - | - | - | . | .
COc1cc(CNC(C)c2ccccc2)cc(Cl)c1OCC(=O)Nc1ccccc1 (stereo unspecified) | - | - | 21.3 | - | - | -
O=C(Cc1c(F)cccc1Cl)OCC(=O)c1ccc[nH]1 | - | - | - | - | . | .
CCC(=O)C1CCCN(C(=O)c2cccc(OC3CCN(S(C)(=O)=O)CC3)c2)C1 (stereo unspecified) | - | - | - | - | . | .
COc1ccc(C(CNC(=O)c2cc(SC)ccc2Cl)N(C)C)cc1 (stereo unspecified) | - | - | 104.5 | - | - | -
CCCn1c(=O)c(C(=O)NNC(=O)c2ccccc2Cl)c(O)c2ccccc21 | - | - | - | - | . | .
CCOc1ccc(NC(=S)Nc2ccc3nsnc3c2)cc1 | - | - | 22.2 | - | - | -
CCn1c(=O)cc(SCC(=O)N2CCN(Cc3ccc4c(c3)OCO4)CC2)c2ccccc21 | - | - | - | - | . | .
O=C1c2cccnc2C(=O)N1CO | - | - | - | - | . | .
O=C1OCCN1C(=O)[C@H]1[C@H](c2ccc(Cl)cc2)C(c2ccc(F)cc2)=NN1c1ccccc1 | - | - | - | - | . | .
Cc1cc(/C=C\c2ccc3cc(N(C)C)ccc3[n+]2C)c(C)n1-c1ccccc1 | - | - | 48 | - | - | -
SMILES | HTR5A ag | HTR5A inv ag | OPRM1-OPRD1 ag | MOR-DOR inv ag | OPRM1-D1 ag cf | HTR5A ag counter
CCc1ccc2nc(N(CCCN(C)C)C(=O)c3ccc(S(=O)(=O)N4CCc5ccccc5C4)cc3)sc2c1 | - | - | 29 | - | 36 | -
CCOC(=O)c1c(C)[nH]c(C(=O)OC/C(O)=C(\C#N)c2nc3ccccc3[nH]2)c1C | 9.9 | - | 32.3 | - | 41.0 | -
Cc1noc(C)c1NC(=O)Nc1cccc2c1O[C@H](CN(C)S(=O)(=O)c1cccs1)[C@@H](C)CN([C@H](C)CO)C2=O | - | - | - | - | . | .
CCOC(=O)C1(CCCc2ccccc2)CCN(Cc2cn(CC)nc2C)CC1 | - | - | 315.4 | - | 19.6 | -
O=C(C[n+]1cnn(CC(=O)c2ccc(Cl)cc2Cl)c1)c1ccc([N+](=O)[O-])cc1 | - | - | 54.4 | - | - | -
COc1ccc(/C=N/n2c(-c3ccco3)nc3ccccc3c2=O)cc1 | - | - | 41.0 | - | - | -
OC(CNCC(c1ccc(Cl)cc1Cl)c1c[nH]c2ccccc12)c1ccccc1 (stereo unspecified) | 15 | - | 55 | - | - | -
CN1C2C=C(N(CCc3c[nH]c4ccccc34)C(=O)c3ccc(Cl)cc3)CC1CC2 (stereo unspecified) | - | - | 100 | - | 138 | -
Oc1c(C(c2cccs2)N2CCOCC2)sc2ncnn12 (stereo unspecified) | - | - | - | - | . | .

Bioassay records as filed in PubChem.
